Shown is part of a subset that was picked to be rich in hits.
Tg IFNy HTS: inhibitors of Toxoplasma gondii growth with IFN-gamma; Toxoplasma gondii growth in IFN-gamma-treated host cells; hits give low values; 69,000 tested, 3.8% active; AID 1259416; activity change, negative = inhibition, % (no concentration beside the values); in the data active = activity change below about -70%, passing the limit was not always enough;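 note: host cells are HeLa cells infected with Toxoplasma gondii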
An asterisk follows results filed as active; i = inactive.

SMILES	Tg IFNy HTS
O=C(CC1N=C2c3ccccc3N=C(SCc3cccc(Cl)c3)N2C1=O)NCc1ccc(F)cc1 (stereo not drawn)	-1
Cc1ccc(F)cc1S(=O)(=O)N1CCC(c2nc(C(=O)N3CCCCC3)c(C)o2)CC1	-77*
Cc1ccc(-c2csnn2)cc1NC(=O)CCn1c(=O)oc2cc(Cl)ccc21	10
CCn1c(C2CCN(C(=O)c3ccc4cccnc4n3)CC2)nn(C)c1=O	-8
Cc1nc(-c2ccccc2F)sc1C(=O)Nc1nc(C(C)C)cs1	162
C#CCOc1ccc(CN2CCOC3(COCCN(C(=O)CC)C3)C2)cc1 (stereo not drawn)	-27
Cc1ccccc1-c1cc(N2CCN(C)CC2)ncc1N(C)C(=O)C(C)(C)c1cc(C(F)(F)F)cc(C(F)(F)F)c1	-73*
CN(C)CCOCc1nnn2c1CN(C(=O)C1CCOCC1)CCC2	6
OCCN1CCN(CC/C=C2/c3ccccc3Sc3ccc(Cl)cc32)CC1	-74*
O=C(CN1CCC(n2nnc3cc(C(F)(F)F)ccc32)CC1)N1CCc2ccccc21	-81*
COc1ccc(C(=O)NCCc2csc(-c3cccc(F)c3)n2)c(OC)c1	-81*
COc1ccc(F)c(-c2nccn2CCCn2ccnc2)c1	5
CN(C)/N=N/c1nc[nH]c1C(N)=O	-83*
CCc1cccc(NC(=O)c2c(O)c3ccccc3n(-c3ccccc3)c2=O)c1	56
COc1ncc(-c2ccc3nccc(-c4ccnnc4)c3c2)cc1NS(=O)(=O)c1ccc(F)cc1F	-78*
Cc1nc2cc3c(cc2n1CC(=O)Nc1ccc2ncn(C)c2c1)OCCO3	10
c1cncc(CN(Cc2ccc3c(c2)OCO3)Cc2cccc3nonc23)c1	-8
Cc1cc(C(=O)N2C[C@H]3C[C@@H]4[C@@](C2)(CN(Cc2cccc(Cl)c2)S4(=O)=O)O3)no1	37
COc1ccc(S(=O)(=O)N(C)C[C@@H]2OCCCC[C@@H](C)Oc3ccc(NC(=O)Cc4ccccc4)cc3C(=O)N([C@@H](C)CO)C[C@@H]2C)cc1	-32
Cc1c(C(=O)NC(=S)Nc2ccc(Cl)cn2)oc2ccccc12	35
c1ccc2c(c1)OCC(c1csc3ncnc(N4CCCCC4)c13)O2 (stereo not drawn)	-90*
c1ccc(Nc2ncnc3ccccc23)cc1	-61
CCN(CC)c1ccc(C(=C2C=CC(=[N+](CC)CC)C=C2)c2ccccc2)cc1	-74*
C(=N\NC1=NCCN1)/c1c2ccccc2c(/C=N/NC2=NCCN2)c2ccccc12	-75*
Cc1ccc(-c2nnc(-c3nc(NCc4ccccc4F)c4ccccc4n3)o2)cc1	66
SMILES	Tg IFNy HTS
COc1ccc(NC(=O)NCC(c2cccnc2)c2cn(C)c3ccccc23)c(OC)c1 (stereo not drawn)	i
C=CCOC1CC2(CCN(C(=O)c3ccnnc3)CC2)C1	7
COC(=O)c1sccc1S(=O)(=O)N1CCN(c2ncnc3c(C)csc23)CC1	-85*
O=C(NCc1coc(-c2ccccc2)n1)C1CC2(CCNCC2)CN1 (stereo not drawn)	7
COc1ccc(CN(C)C(=O)C2CC(=O)N(CC(C)C)C2)cc1O (stereo not drawn)	17
CN1[C@H](C(=O)Nc2sc3c(c2C(N)=O)CCCC3)C[C@H](c2ccco2)NS1(=O)=O	19
CN(CCN1CCCCCC1)C(=O)c1c(O)cccc1O	4
CCOC(=O)CSC1=Nc2ccccc2C2=NC(CC(=O)NCc3ccc(F)cc3)C(=O)N12 (stereo not drawn)	19
O=S(=O)(NC1CC2(CCN(Cc3cccc(F)c3F)C2)C1)C1CC1 (stereo not drawn)	-41
COC(=O)C1=C(C)NC(C)=C(C(=O)OC/C=C/c2ccccc2)C1c1cccc([N+](=O)[O-])c1 (stereo not drawn)	-2
COc1ccccc1-c1nc(C)c(-c2ccc(SCc3ccccc3Cl)nn2)s1	-23
COc1ccc2c(c1)N(C[C@H](C)CN(C)C)c1ccccc1S2	29
Cc1nc(OCC(=O)Nc2ccc(Cl)cc2F)c2ccccc2n1	-11
O=C(Nc1cccnc1)c1ccnn1-c1ccc2ccc(-c3cccnc3)cn12	-1
Cc1cccc(S(=O)(=O)N2CCc3nc(-c4ccccc4)sc3C2)c1	-9
CCN(C/C=C/c1ccccc1)C(=O)CCc1cn2ccccc2n1	0
Cc1ccc(CNC(=O)C2CCN(S(=O)(=O)c3ccc4[nH]c(=O)ccc4c3)CC2)o1	106
O=C(CN1CCN(C2CCCC2)C(=O)C1)Nc1ccccc1-n1ccnc1	-3
Cc1cc(CN2C(=O)NC(C)(c3cccs3)C2=O)no1 (stereo not drawn)	6
CO[C@@]12[C@@H]3NC3CN1C1=C(C(=O)C(N)=C(C)C1=O)[C@@H]2COC(N)=O (stereo partly drawn)	-80*
CCCS(=O)(=O)N1CC[C@H]2OCC[C@]2(c2nc(C)no2)C1	-16
Cc1cc(C)cc(NC(=O)Cn2ncc3c(N4CCC(C)CC4)ncnc32)c1	99
CC(C)Nc1ncc(-c2nccn2Cc2ccc(F)c(F)c2)cn1	-46
C=CCOCc1cncc2c1CCN(C(=O)c1cc(C)on1)C2	12
COc1cccc(C(=O)NCCc2csc(-c3cccc(F)c3)n2)c1	-48
SMILES	Tg IFNy HTS
Cc1noc(CN(C)C(=O)C2CC(=O)N(CC(C)C)C2)n1 (stereo not drawn)	2
Cc1noc([C@@H]2C[C@@H]3OCC[C@@H]3N(Cc3ccc(C)s3)C2)n1	-20
C=CCN1C(=O)C2(c3ccccc31)c1[nH]c3ccccc3c1CCN2C(=O)C(C)C (stereo not drawn)	337
COc1nccnc1-c1ccc2c(c1)OCO2	10
Cc1nc2n(CCN3CCCCC3)c3ccccc3n2n1	-4
O=C(c1ccc[nH]c1=O)N1CCC2(CCCO2)CC1	1
Fc1ccccc1CNc1nc(-c2nnc(-c3cccc(Cl)c3)o2)nc2ccccc12	-80*
CCOc1ccc(NC(=O)c2nc(Nc3ccccc3)c3ccccc3n2)cc1	-38
O=C(Nc1ccccc1)[C@@H]1CCS(=O)(=O)[C@H]2CN(Cc3ccc(F)cc3)C[C@@H]12	-6
COc1ccc2[nH]c(=O)c(CNc3c(C)cc[nH]c3=O)cc2c1	139
Cc1ccc(-c2ccccc2NC(=O)CS(=O)CC(=O)Nc2ccc(C)c(Cl)c2)o1 (stereo not drawn)	33
c1coc(Cn2ccnc2-c2ccc(-c3ccn[nH]3)o2)c1	4
Cc1noc(C)c1C(=O)Nc1ccc(Cl)cc1	10
COCCN1C(=O)CCc2cc(NS(=O)(=O)c3ccc4c(c3)OCCO4)ccc21	88
CCO[C@H]1COC[C@@H]1NC(=O)Cc1c(C)[nH]c2ccccc12	5
Cn1nc(C(F)(F)F)cc1C(=O)N1CCCC1c1ccccc1Cl (stereo not drawn)	-46
Cc1oc(C2CCN(S(=O)(=O)c3ccccc3F)CC2)nc1C(=O)N1CCCC1	30
O=C1NC(c2ccccc2)=N[C@@]12CC[C@H]1CN(Cc3ccoc3)C[C@H]12	40
Cn1cccc1C(=O)N1CCCC2(COCCN(c3ccccc3)C2)C1 (stereo not drawn)	8
CN1C(=O)c2cc(NC(=O)c3ccc(C(F)(F)F)cc3)ccc2OC[C@@H]2O[C@@H](CC(=O)NCc3ccc4c(c3)OCO4)CC[C@@H]21	-82*
C[C@@H]1CC=CC[C@@H](c2cccc(Cl)c2)NC(=O)[C@@H](Cc2ccccc2)N(C)C(=O)c2ccccc2O1 (mixture of isomers)	-63
COc1ccc(NC(=O)N2C[C@@H]3N[C@H](C2)C3c2ccc(-c3ccncc3)cc2)cc1 (stereo partly drawn)	-3
O=C([C@H]1CCC[C@]12CCN(Cc1ccccc1F)C2)N1CCOCC1	-2
Cc1ccc(C2c3[nH]c4ccccc4c3CCN2C(=O)Cc2cccs2)cc1 (stereo not drawn)	-125*
COc1cccc(Nc2nc(N)nc(CSc3nc4ccccc4o3)n2)c1	15
Cc1ncc(CC(=O)N2CCC(c3[nH]ncc3-c3ccccc3C)CC2)c(=O)[nH]1	0

Compound activity (PubChem)
